Results: PubChem BioAssay (EPA / NIEHS)
The source made the active and inactive calls. The calls were made as follows: active = hit-call score of the fitted dose curve at least 0.9, where 1 is the maximum; inactive = score below 0.9.

Experiment: ATG_AP_1_CIS: Attagene CIS-FACTORIAL HepG2 Assay for human Activator Protein 1 (AP-1) (AID 2282931)
Details: HepG2 Attagene cis-factorial AP-1 reporter mRNA; actives raise or lower the signal
Procedure: ATG_CIS is a cell-based, multiplexed-readout assay that uses HepG2, a human liver cell line, with measurements taken at 24 hours after chemical dosing in a 24-well plate.ATG_AP_1_CIS is one of 52 assay component(s) measured or calculated from the ATG_CIS assay. It is designed to make measurements of mRNA induction, a form of inducible reporter, as detected with fluorescence intensity signals by Reverse transcription polymerase chain reaction (RT-PCR) and Capillary electrophoresis technology.Data from the assay component ATG_AP_1_CIS was analyzed into 1 assay endpoint. This assay endpoint, ATG_AP_1_CIS, was analyzed with bidirectional fitting relative to DMSO as the negative control and baseline of activity. Using a type of inducible reporter, measures of mRNA for gain or loss-of-signal activity can be used to understand the reporter gene at the transcription factor-level as they relate to the gene FOS and JUN. Furthermore, this assay endpoint can be referred to as a primary readout, because this assay has produced multiple assay endpoints where this one serves a reporter gene function. To generalize the intended target to other relatable targets, this assay endpoint is annotated to the dna binding intended target family, where the subfamily is basic leucine zipper.
Human liver HepG2 cells are transiently transfected with multiple reporter transcription units (MRTUs) in 6-well plates using FuGene 6 reagent (Roche; 3 ml FuGene/1 mg DNA). The MRTU constructs are regulated by a cis-regulating element (promoter). […] A major difference between the CIS and TRANS system is that in CIS activities of endogenous TFs are measured, whereas the TRANS assay evaluates changes in activities of exogenous, chimeric NR-Gal4 proteins. […] At the end of 24 hour incubation, total RNA was isolated using TriZol reagent (Invitrogen). The isolated RNA is then reverse-transcribed using oligo(dT) primer and Mo-MLV reverse transcriptase (Invitrogen) with DNAse I (Ambion) treatment for 30 min. The one-tenth of the produced cDNA was amplified by PCR using Taq DNA polymerase (Invitrogen) and two reporter sequence-specific primers. The PCR products were fluorescently labeled by primer extension with 6-arboxyfluorescein (6-FAM) 5'-labeled reporter sequence-specific primer (2 min at 95 C, 20 s at 68 C and 10 min at 72 C) and these products were digested with 5U of HpaI (New England Biolabs) for 2h at 37 C. The fragments were purified using Qiaquick PCR columns (Qiagen), analyzed on an ABI 3130xL genetic analyzer (Applied Biosystems) with peak positions identified by using a set of X-rhodamine (ROX)-labeled MapMarker1000 molecular weight standards (BioVentures). The raw capillary electrophoresis data was processed using Attagraph software (Attagene).

SMILES	outcome	AC50
CC(C)CC(=O)O	inactive	
O=C(C1CCCCC1)N1CC(=O)N2CCc3ccccc3C2C1 (stereo not given)	inactive	
Cc1cc(O)cc(C)c1Cl	inactive	
CC/C=C\CCCCCO	inactive	
CC(C)CC(=O)CC(C)C	inactive	
O=C(O)/C=C/C(=O)O	inactive	
Oc1ccc(Cl)cc1C1CCCC1	inactive	
CN(C)Cc1cc(C(C)(C)C)c(O)c(C(C)(C)C)c1	inactive	
CCO[Si](OCC)(OCC)c1ccccc1	inactive	
O=C1NC(=O)[C@@H]2CC=CC[C@H]12	inactive	
CC/C=C\CCO	inactive	
CCCN[C@H]1CCc2nc(N)sc2C1	inactive	
O=C(O)c1cc(Cl)cc(Cl)c1O	inactive	
c1cc(N(CC2CO2)CC2CO2)ccc1Cc1ccc(N(CC2CO2)CC2CO2)cc1 (stereo not given)		54.4 µM (active)
CC(=O)Nc1c(I)c(NC(C)=O)c(I)c(C(=O)O)c1I	inactive	
Sc1nc2ccccc2s1	inactive	
CN(C)CCCN1c2ccccc2CCc2ccc(Cl)cc21	inactive	
CC(=O)OC(C)(C)Cc1ccccc1	inactive	
CC(C)CC(=O)CC(C)CC(C)C (stereo not given)	inactive	
CN(C)N=Nc1ccccc1	inactive	

SMILES	outcome	AC50
OCCN(CCO)c1cccc(Cl)c1	inactive	
CC[N+](CC)(CC(=O)Nc1c(C)cccc1C)Cc1ccccc1	inactive	
COc1c2occc2cc2ccc(=O)oc12	inactive	
Brc1ccc(Oc2ccc(Br)cc2)cc1		56.5 µM (active)
CCCCCCCCCCC1CO1 (stereo not given)		164 µM (active)
CCCC(=O)OC/C=C(\C)CCC=C(C)C	inactive	
C[C@H]1C[C@H]2[C@@H]3CCC4=CC(=O)C=C[C@]4(C)[C@@]3(F)[C@@H](O)C[C@]2(C)[C@@]1(O)C(=O)CO	inactive	
O=C1NC(=O)C2CC=CCC12 (stereo not given)	inactive	
O=C(Oc1ccccc1)c1ccccc1	inactive	
CCCCCCC1CCCC(=O)O1 (stereo not given)	inactive	
COCCCN	inactive	
O=C(O)Cc1c[nH]c2ccccc12	inactive	
NC(N)=Nc1nc(CSCCC(N)=NS(N)(=O)=O)cs1	inactive	
CCC(C)NC(N)=O (stereo not given)	inactive	
O=C(C(=O)c1ccccc1)c1ccccc1	inactive	
CCCCCC[C@@H](O)C/C=C\CCCCCCCC(=O)O		71.8 µM (active)
CC1=C(CC=O)C(C)(C)CCC1	inactive	
CC1=NN(c2cc(Cl)c(S(=O)(=O)O)cc2Cl)C(=O)C1N=Nc1ccc(S(=O)(=O)O)cc1 (stereo not given)	inactive	
Nc1nnc(-c2ccc([N+](=O)[O-])o2)o1		33.4 µM (active)
C=C1CC[C@H]2C[C@@H]1C2(C)C	inactive	
